High-throughput results from PubChem BioAssay.
Many of the other results were omitted from the sample, so hits are more common in it than they were.
Shiga inhibitor: blocks Shiga toxin action in Vero cells; Vero cells, Shiga toxin protein synthesis inhibition reporter; inhibition, % at 38.7 µM; 290,000 compounds, 9.2% hits; AID 2315; in the data active means inhibition mostly above about 28%, no sharp cut-off; inactive means mostly below about 43%; further: 0% is about no effect
Giardia FBPA inh-1: inhibitors of Giardia lamblia fructose-1,6-bisphosphate aldolase | A8B2U2 | purified Giardia FBPA | Potency, µM (highest dose often 59.6 µM), for the others: at the top dose activity, negative = inhibition, hits mostly inhibitors | 290,000 compounds, 0.71% hits | AID 2451; further: potency means the concentration at half of the fitted maximal effect; on the % scale 0 is the no-effect control and ±100 the full control effect; nearly all actives have a fitted effect of over 55% in size
Target sequence (A8B2U2 whole entry, looked up): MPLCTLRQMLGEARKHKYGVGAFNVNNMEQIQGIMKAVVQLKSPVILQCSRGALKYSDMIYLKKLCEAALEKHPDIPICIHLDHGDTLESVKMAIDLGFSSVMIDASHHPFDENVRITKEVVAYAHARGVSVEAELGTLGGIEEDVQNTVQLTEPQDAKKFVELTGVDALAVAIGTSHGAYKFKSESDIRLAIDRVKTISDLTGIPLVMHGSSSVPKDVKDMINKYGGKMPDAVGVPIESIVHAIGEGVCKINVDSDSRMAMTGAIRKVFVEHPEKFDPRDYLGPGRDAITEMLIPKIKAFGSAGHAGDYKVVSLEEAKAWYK
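Giardia FBPA (40 nM reagent) was preincubated 10 min at RT with compound (up to 57.5 uM final), then substrate plus GAPDH/TPI/NAD/arsenate coupling system with diaphorase/resazurin was added; resorufin fluorescence (525/598 nm) was read after 20 min.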
LmPK inhibitor: blocks Leishmania mexicana pyruvate kinase activity; Q27686; purified LmPK, Kinase-Glo ATP luminescence, 1 h; Potency, µM (series often up to 57.5 µM), for inactives: at the top dose activity change, negative = inhibition, most hits filed as inhibitors; 290,000 compounds, 0.37% hits; further: potency means the concentration at half of the fitted maximal effect; on the % scale 0 is the no-effect control and ±100 the full control effect
Target sequence (Q27686 whole entry, looked up): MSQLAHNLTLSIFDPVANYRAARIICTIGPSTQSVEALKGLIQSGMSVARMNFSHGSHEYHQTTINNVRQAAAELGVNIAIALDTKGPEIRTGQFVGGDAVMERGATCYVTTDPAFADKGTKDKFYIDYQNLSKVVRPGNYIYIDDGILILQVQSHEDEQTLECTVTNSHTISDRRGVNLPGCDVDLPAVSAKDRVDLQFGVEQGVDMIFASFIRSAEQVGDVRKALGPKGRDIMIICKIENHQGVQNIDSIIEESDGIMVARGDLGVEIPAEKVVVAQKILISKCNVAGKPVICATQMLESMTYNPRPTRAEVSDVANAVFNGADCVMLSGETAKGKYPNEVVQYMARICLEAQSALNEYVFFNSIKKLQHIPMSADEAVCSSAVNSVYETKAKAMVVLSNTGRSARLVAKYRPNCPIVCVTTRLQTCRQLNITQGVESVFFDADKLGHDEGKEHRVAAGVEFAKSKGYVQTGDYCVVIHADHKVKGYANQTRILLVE
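Screened at intermediate enzyme activity to detect both inhibitors and activators: LmPK at 0.1 nM, with a 0.5 nM enzyme column as activation reference. PEP 0.5 mM, ADP 0.1 mM; ATP detected by luminescence after 1 h.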
Tb PYK inh: blocks Trypanosoma brucei pyruvate kinase; TbPYK enzyme, Kinase-Glo Plus ATP luminescence, 45 min; 410,000 compounds, 0.12% hits; Potency, µM (highest dose often 76.8 µM), without a hit: top-dose activity, negative = inhibition, hits mostly inhibitors; Q57TT1; further: potency means the concentration at half of the fitted maximal effect; on the % scale 0 is the no-effect control and ±100 the full control effect; nearly all actives have a fitted effect of over 50% in size
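Quantitative HTS: titrated library compounds versus trypanosomal pyruvate kinase in TEA buffer (pH 7.2) containing KCl, MgCl2, BSA and Tween-20. Reactions were initiated with ADP, 130 uM final. Kinase-Glo Plus luminescence was read after 45 min at RT.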
RE007 growth inh: less growth of the S. pombe RE007 Vpr strain. S. pombe RE007 Vpr strain, BacTiter-Glo ATP luminescence, 24 h. Potency, µM (highest dose often 92.2 µM), for inactives: top-dose activity change, negative = less growth, hits mostly inhibitors. 360,000 compounds, 0.21% hits; active means well fitted falling curve with a large enough effect; inconclusive means small, poorly fitted or top-dose-only effect; inactive means no such curve, though single readings can be large or run the other way; further: potency means the concentration at half of the fitted maximal effect; on the % scale 0 is the no-effect control and ±100 the full control effect; nearly all actives have a fitted effect of over 50% in size
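Fission yeast RE007 carrying one integrated HIV-1 vpr copy, seeded at OD 0.01 in PMG+AL medium with 23 nL pinned compound. Grown 24 h at 30 degrees; viability read by BacTiter-Glo luminescence after 5 min.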
CHX counter: counter-screen hit for Shiga toxin inhibitors, cycloheximide. cell reporter, cycloheximide protein synthesis inhibition counterscreen. max response, %. 300,000 compounds, 12% hits. AID 2314; in the data active means max response mostly above about 13%, no sharp cut-off; inactive means mostly below about 14%; further: read at 38.3 µM for the half of the compounds with a filed dose; 0% is about no effect
Giardia growth: blocks growth of Giardia lamblia trophozoites. shares compounds with Giardia FBPA inh-1. Giardia lamblia trophozoite growth inhibition. Potency, µM (doses to about 57.5 µM), for inactives: at the highest dose activity change, negative = inhibition, most hits filed as inhibitors. 1,500 compounds, 5% hits;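 further: potency means the concentration at half of the fitted maximal effect; trophozoites exposed to compound for 48 h at 37 °C; on the % scale 0 is the no-effect control and ±100 the full control effect; nearly all actives have a fitted effect of over 70% in size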
Mammal cell tox: counter-screen for Giardia aldolase inhibitors: mammalian cell toxicity; Potency, µM (doses to about 57.5 µM), inactives show at the top dose viability change, negative = toxicity, actives largely listed as inhibitors; 1,500 compounds, 4% hits; mammalian cell viability counter-screen, qHTS; shares compounds with Giardia FBPA inh-1; AID 2786;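 further: Chinese hamster ovary cells used as mammalian cytotoxicity surrogate; viability measured as cellular ATP by luminescence; potency means the concentration at half of the fitted maximal effect; compound exposure lasted 48 h before reading; on the % scale 0 is the no-effect control and ±100 the full control effect; nearly all actives have a fitted effect of over 60% in size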
Giardia FBPA inh-2: confirmation of Giardia fructose-bisphosphate aldolase inhibitors; shares compounds with Giardia FBPA inh-1; purified Giardia aldolase enzyme activity, qHTS; Potency, µM (series often up to 57.5 µM), for inactives: top-dose activity change, negative = inhibition, hits mostly inhibitors; 1,500 compounds, 5% hits; AID 2787; further: potency means the concentration at half of the fitted maximal effect; on the % scale 0 is the no-effect control and ±100 the full control effect; nearly all actives have a fitted effect of over 45% in size
Rabbit FBPA inh: rabbit FBP aldolase inhibition by Giardia aldolase hits; shares compounds with Giardia FBPA inh-1; Rabbit muscle FBPA enzyme inhibition, selectivity counter-screen; Potency, µM (doses to about 57.5 µM), for inactives: at the highest dose activity, negative = inhibition, hits mostly inhibitors; 1,500 compounds, 4% hits; AID 2794; further: potency means the concentration at half of the fitted maximal effect; on the % scale 0 is the no-effect control and ±100 the full control effect; nearly all actives have a fitted effect of over 60% in size
GAPDH coupling: GAPDH inhibition flagged for Giardia aldolase hits | GAPDH coupling enzyme counterscreen, biochemical, qHTS | Potency, µM (highest dose often 57.5 µM), for the others: at the highest dose activity change, negative = inhibition, hits mostly inhibitors | AID 2795 | 1,500 compounds, 6% hits | shares compounds with Giardia FBPA inh-1; further: potency means the concentration at half of the fitted maximal effect; on the % scale 0 is the no-effect control and ±100 the full control effect; nearly all actives have a fitted effect of over 55% in size
* marks the source's active call; other numbers are inactive results; ? = inconclusive; . = no result given; [ ] = dose if it differs, or a comment. Unless noted, the call rests on the fitted dose curve; in most records, active means well fitted curve in the direction sought with a large enough effect; inconclusive means small, poorly fitted or top-dose-only effect, or another doubt; inactive means no such curve, though single readings can be large; an effect the other way counts as inactive or inconclusive.

SMILES	Shiga inhibitor	Giardia FBPA inh-1	LmPK inhibitor	Tb PYK inh	RE007 growth inh	CHX counter	Giardia growth	Mammal cell tox	Giardia FBPA inh-2	Rabbit FBPA inh	GAPDH coupling
CSCCC(=O)Nc1nc(-c2ccccn2)cs1	36	16µM*	9%	-9%	-1%	21*	14µM*	-21%	-4%	-4%	-3%
CCOc1ccc(C(=S)N2CCN(C)CC2)cc1	24	18µM*	-4%	?	1%	-1	-24%	-8%	-5%	1%	1%
CCNC(=S)NS(=O)(=O)c1ccc(Cl)cc1	-7	7.1µM*	1%	1%	12%	-2	25%	-3%	5%	1%	10%
CCC(=O)c1ccc(OCc2ccc(C(=O)OC)cc2)c(OC)c1	21	.	3%	3%	13%	5	.	.	.	.	.
Cc1ccc(S(=O)(=O)N2C[C@H]3C(=O)C[C@@H](c4ccccc4)N(S(=O)(=O)c4ccccc4[N+](=O)[O-])[C@H]3C[C@H]2c2ccccc2)cc1	.	.	.	2%	-16%	.	.	.	.	.	.
Nc1c(C(=O)CSc2n[nH]c(-c3ccccc3)n2)c(=O)[nH]c(=O)n1C1CC1	.	.	.	2%	27%	.	.	.	.	.	.
O=C(CC(NCc1ccccn1)C(=O)O)Nc1ccccc1Cl (configuration not stated)	-5	6.3µM*	0%	-12%	5%	-1	?	9%	12%	3%	-1%
O=C(O)C1=C[C@H](c2csc3ccccc23)C[C@H](OCCCCO)O1	-10	1%	6%	-6%	3%	2	.	.	.	.	.
CC(C)C(=O)NCCc1nc(-c2ccc(Cl)cc2)no1	.	.	.	7%	4%	.	.	.	.	.	.
CC(=O)N(C[C@@H](C)C(=O)O)c1c(I)cc(I)c(N)c1I	.	3%[21.7 µM]	.	2%[33.2 µM]	.	.	.	.	.	.	.
COc1cccc(CNC(=O)[C@@H]2CCCN2C(=O)[C@H]2CCCCN2S(=O)(=O)c2ccc(OC)c(C)c2)c1	.	.	.	3%	8%	.	.	.	.	.	.
Cc1cc(Br)ccc1OCC(=O)NNC(=O)c1cnccn1	12	5%	4%	-8%	-17%	1	.	.	.	.	.
O=C(Nc1nnc(S(=O)(=O)N2CCOCC2)s1)c1ccc(F)cc1	-5	16µM*	-1%	3%	11%	-2	?	-5%	?	?	40µM*
O=C(CC1C(=O)OCC2CCCCN21)Nc1ccccc1C(F)(F)F (configuration not stated)	18	22µM*	2%	-17%	-11%	1	54%	23%	5%	0%	13%
Cc1cc(-c2nnc(SCC(=O)Nc3ccc(Br)cc3F)n2N)n[nH]1	-2	.	7%	-16%	13%	9	.	.	.	.	.
CCC(=O)N1CCc2cc(S(=O)(=O)NC(C(=O)NCc3ccc(F)cc3)C(C)C)ccc21 (configuration not stated)	7	0%	-6%	-9%	-15%	-5	.	.	.	.	.
CCCCNC(=O)C(NC(=O)c1ccccc1)C(=O)c1ccccc1 (configuration not stated)	.	.	.	.	-11%	.	.	.	.	.	.
Cc1cc(N2CCN(C)CC2)nc2ccc(NC(=O)Nc3ccccc3Cl)cc12	.	.	.	0%	.	.	.	.	.	.	.
S=c1nc[nH]c2c1ncn2C1CCCO1 (configuration not stated)	-18	2.5µM*	4%	-23%	-3%	-5	17%[38.3 µM]	32µM*	-4%	-5%	-5%
CN(C)c1ccc(C(=O)OCC(=O)NC2CCCCCC2)cc1	-11	10%	2%	-2%	2%	0	.	.	.	.	.
Cc1cccc(C(=O)Nc2sc3c(c2C(=O)NC(C)C)CCCC3)c1	.	.	.	-1%	.	.	.	.	.	.	.
Cc1cc(Nc2cccc(Br)c2)n2c(nc3ccccc32)c1C#N	.	.	.	10%	.	.	.	.	.	.	.
O=C(O)CC(Sc1n[nH]c(=S)s1)C(=O)O (configuration not stated)	-4	4.5µM*	1%	?	13%	-2	15%[38.3 µM]	?	?	?	?
CCN1CCN(C(=S)c2ccc(OC)cc2)CC1	-4	4.5µM*	5%	-30%	10%	-1	3%[38.3 µM]	1%	-5%	3%	-8%
COc1cc(C)c(NC(=S)Nc2cccc(Cl)c2C)cc1OC	-8	-21%	5%	-12%	6%	-3	.	.	.	.	.
SMILES	Shiga inhibitor	Giardia FBPA inh-1	LmPK inhibitor	Tb PYK inh	RE007 growth inh	CHX counter	Giardia growth	Mammal cell tox	Giardia FBPA inh-2	Rabbit FBPA inh	GAPDH coupling
COc1ccc(-n2c(C)cc(C(=O)COC(=O)c3cc(NC(=O)c4cccs4)c(OC)c(OC)c3)c2C)cc1	17	10%	4%	4%	6%	-1	.	.	.	.	.
O=C1C(=O)c2ccccc2-c2ccccc21	-41	0.14µM*	-5%	0%	?	-12	13µM*	20µM*	1.1µM*	0.89µM*	1.1µM*
Cc1c(C(=O)Nc2ccc(-c3nc4cc(Cl)ccc4o3)cc2)oc2ccccc12	.	.	.	1%	.	.	.	.	.	.	.
Cc1cc(C)nc(SCC(=O)c2ccc(O)c(O)c2)n1	11	11µM*	7%	-6%	-1%	11	-25%	9%	-21%	-16%	-12%
CCN1CCN(CC(=O)Nc2cc3c(cc2C(C)=O)OCO3)CC1	-19	13µM*	4%	17%	4%	2	-1%[10.4 µM]	13%	-2%	3%	9%
COC(=O)CN1C(=O)CSc2ccc(S(=O)(=O)Nc3cccc(Cl)c3C)cc21	.	.	.	-6%	.	.	.	.	.	.	.
C(=C\CSc1ncn[nH]1)/CSc1ncn[nH]1	-5	?	-7%	0%	39%	-2	0%[38.3 µM]	4%	-2%	1%	2%
CC(C)Cn1c(/C=N/Nc2nc3ccccc3[nH]2)nc2ccccc21	12	22%	0%	-5%	-4%	7	.	.	.	.	.
COC(=O)c1ccccc1NC=C1C(=O)OC2(CCCCC2)OC1=O	-12	3%	-1%	2%	2%	12	.	.	.	.	.
Cc1ccc(S(=O)(=O)Nc2ncccn2)cc1	-5	22µM*	2%	-2%	1%	-4	-7%	21%	5%	18%	6%
O=C(O)c1cccnc1C(=O)O	.	0.63µM*	.	-3%	7%	.	9%[38.3 µM]	-3%	-6%	-6%	-5%
